{"source": "PubChem BioAssay (Tox21)", "note": "Inconclusive results are not listed. A number with no mark means an inactive call. The source made the active and inactive calls. Calls follow the shape of the dose curve; as a rule, active = well fitted inhibition curve with a large enough effect in the repeat runs; inconclusive = weak or mixed curves; inactive = no such curve, though single readings can be large or run the other way. % is scaled to controls: 0 for no effect and ±100 for the full control effect; potency is read from the fitted curve at half-maximal effect.", "data": [{"biological_target": "Cytochrome P450 3A4 (Homo sapiens) (UniProt P08684)", "sequence (P08684 whole entry, looked up)": "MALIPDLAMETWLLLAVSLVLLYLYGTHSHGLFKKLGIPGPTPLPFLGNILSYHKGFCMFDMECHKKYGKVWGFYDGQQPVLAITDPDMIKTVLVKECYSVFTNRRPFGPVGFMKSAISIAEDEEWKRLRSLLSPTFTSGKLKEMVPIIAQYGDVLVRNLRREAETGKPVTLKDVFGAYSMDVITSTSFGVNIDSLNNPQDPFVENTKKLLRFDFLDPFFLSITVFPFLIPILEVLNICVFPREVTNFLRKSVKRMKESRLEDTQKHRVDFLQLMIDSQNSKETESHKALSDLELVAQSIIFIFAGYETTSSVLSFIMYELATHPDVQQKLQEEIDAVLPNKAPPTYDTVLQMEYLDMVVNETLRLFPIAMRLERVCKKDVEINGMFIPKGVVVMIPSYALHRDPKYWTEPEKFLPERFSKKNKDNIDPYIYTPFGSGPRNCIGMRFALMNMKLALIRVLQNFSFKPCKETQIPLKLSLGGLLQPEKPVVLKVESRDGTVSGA", "assay": "Cytochrome P450 Family 3 Subfamily A Member 4 (CYP3A4) small molecule antagonists: luciferase reporter qHTS assay (AID 1671201); also: nearly all actives have a fitted effect of over 50% in size", "details": "P450-Glo CYP3A4 enzyme, luciferin luminescence, 1 h; series mostly up to 115 µM; activity change, negative = inhibition: at the top concentration", "procedure,_shortened": "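Inhibition of CYP3A4 is measured as loss of light: the enzyme converts a proluciferin substrate to luciferin, detected luminescently. Reaction ran 1 h at room temperature with NADPH regeneration after a 10 min compound preincubation.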", "values": [{"molecule": "NC(N)=NS(=O)(=O)c1ccc(N)cc1", "activity change, negative = inhibition": "11% [at 52.9 µM]"}, {"molecule": "CO[Si](OC)(OC)OC", "activity change, negative = inhibition": "0%"}, {"molecule": "OCCN1C[C@H](O)[C@@H](O)[C@H](O)[C@H]1CO", "activity change, negative = inhibition": "4.09% [at 52.9 µM]"}, {"molecule": "COc1cc(C)cc(O)c1", "activity change, negative = inhibition": "1.37%"}, {"molecule": "C=CC(=O)OCCCCCC", "activity change, negative = inhibition": "7.05%"}, {"molecule": "CC(C)(O)Cc1ccccc1", "activity change, negative = inhibition": "13%"}, {"molecule": "C=CCOCC(O)CS(=O)(=O)O", "note": "(configuration not stated)", "activity change, negative = inhibition": "-3.02%"}, {"molecule": "OC[C@H]1O[C@@H]2O[C@H]3[C@H](O)[C@@H](O)[C@@H](O[C@H]4[C@H](O)[C@@H](O)[C@@H](O[C@H]5[C@H](O)[C@@H](O)[C@@H](O[C@H]6[C@H](O)[C@@H](O)[C@@H](O[C@H]7[C@H](O)[C@@H](O)[C@@H](O[C@H]8[C@H](O)[C@@H](O)[C@@H](O[C@H]9[C@H](O)[C@@H](O)[C@@H](O[C@H]1[C@H](O)[C@H]2O)O[C@@H]9CO)O[C@@H]8CO)O[C@@H]7CO)O[C@@H]6CO)O[C@@H]5CO)O[C@@H]4CO)O[C@@H]3CO", "activity change, negative = inhibition": "2.63% [at 52.9 µM]"}, {"molecule": "CCCCC=O", "activity change, negative = inhibition": "-12.1%"}, {"molecule": "CCCCCC[C@@H](CCC)C(=O)O", "activity change, negative = inhibition": "39.4% [at 52.9 µM]"}, {"molecule": "CC(=O)c1ccc(C)cc1", "activity change, negative = inhibition": "1.24%"}, {"molecule": "NC(=O)CCCCC1CCSS1", "note": "(configuration not stated)", "activity change, negative = inhibition": "4.65% [at 52.9 µM]"}, {"molecule": "Cc1ccc(N)cc1[N+](=O)[O-]", "Potency": "40.2 µM (active)"}, {"molecule": "CCCCNc1ccccc1", "activity change, negative = inhibition": "-2.35%"}, {"molecule": "CC(=O)NC(Cc1ccccc1)C(=O)O", "note": "(configuration not stated)", "activity change, negative = inhibition": "9.83% [at 52.9 µM]"}, {"molecule": "C=C(C)[C@@H]1CCC2=CC(=O)C[C@@H](C)[C@]2(C)C1", "activity change, negative = inhibition": "-17.6%"}, {"molecule": "CNC(=O)c1c(I)c(NC(=O)CCCCC(=O)Nc2c(I)c(C(=O)O)c(I)c(C(=O)NC)c2I)c(I)c(C(=O)O)c1I", "activity change, negative = inhibition": "9.28% [at 52.9 µM]"}, {"molecule": "COC(=O)CCCC(=O)O", "activity change, negative = inhibition": "11.6%"}, {"molecule": "Oc1ccc2c(c1)OC[C@@H](N1CCC(O)(c3ccc(F)cc3)CC1)[C@H]2O", "activity change, negative = inhibition": "22.6% [at 52.9 µM]"}, {"molecule": "OCc1ccccn1", "activity change, negative = inhibition": "8.74% [at 52.9 µM]"}, {"molecule": "CN(C)N=Nc1ccccc1", "activity change, negative = inhibition": "15.1%"}, {"molecule": "C=C(C)C(=O)OCCCCCCCCCCCCCCCCCC", "activity change, negative = inhibition": "2.34% [at 23.6 µM]"}, {"molecule": "COc1ccc(NC(C)=O)cc1", "activity change, negative = inhibition": "-15.8%"}, {"molecule": "CC(C)CCCCCCN", "activity change, negative = inhibition": "-0.1%"}, {"molecule": "CCN(CC)C(=O)c1ccc(O)c(OC)c1", "activity change, negative = inhibition": "8.28% [at 52.9 µM]"}, {"molecule": "CCCCOCC(C)OCC(C)O", "note": "(configuration not stated)", "activity change, negative = inhibition": "11.8%"}, {"molecule": "CC(C)[N+](C)(C)CC(O)COc1cccc2ccccc12", "note": "(configuration not stated)", "activity change, negative = inhibition": "1.67% [at 52.9 µM]"}]}]}
